# Bioassay records deposited in PubChem BioAssay by several laboratories.
# BoNT-F LC inh = inhibitors of Botulinum neurotoxin F light chain protease; Multiplex microsphere protease cleavage assay, flow cytometry; inhibition, % at 10 µM; hit rate 0.22% among 360,000; AID 588497; in the data active = inhibition above about 35%, passing the limit was not always enough; inconclusive = no clear call, values can overlap the other calls; also: plate controls were buffer without enzyme for full effect and enzyme alone for no effect
# BoNT A protease = blocks Botulinum neurotoxin A light chain protease; inhibition, % at 10 µM; hit rate 0.17% among 360,000; multiplex microsphere protease substrate cleavage, flow cytometry; AID 588499; also: plate controls were buffer without enzyme for full effect and enzyme alone for no effect
# Anthrax LF prot = blocks Bacillus anthracis lethal factor protease; P15917; multiplex microsphere protease cleavage assay, LF; inhibition, % at 10 µM; hit rate 0.12% among 360,000; AID 588501; also: plate controls were buffer without enzyme for full effect and enzyme alone for no effect
# SSB-PriA inh = blocks PriA binding to SSB C-terminal tail. hit rate 0.6% among 430,000. AlphaScreen SSBct-PriA binding, biotinylated peptide. inhibition, % at 33 µM; in the data active = inhibition mostly above about 37%, no sharp cut-off; inactive = mostly below about 20%;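 also: plate controls were negative control peptide for no effect and reference peptide for full effect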
# Autofluor counter = counter-screen for toxin protease inhibitors: compound fluorescence; compound autofluorescence counterscreen, microsphere flow cytometry; stronger effect = higher value; fluorescence intensity (no concentration beside the values); hit rate 3.1% among 360,000; AID 624483; in the data active = fluorescence intensity above about 16000; inconclusive = no clear call, values can overlap the other calls
# BoNTA LC inh 1 = BoNT/A light chain protease inhibition | shares compounds with BoNT-F LC inh | inhibition, % at 10 µM | multiplex microsphere protease assay, flow cytometry | hit rate 3% among 720; in the data active = inhibition above about 32%
# BoNTF LC inh 1 = BoNT/F light chain protease inhibition. shares compounds with BoNT-F LC inh. multiplex microsphere protease cleavage assay, flow cytometry. inhibition, % at 10 µM. 720 tested, under 10 active. AID 602140; call rule not given here
# LF protease CP1 = Bacillus anthracis lethal factor protease inhibition; multiplex microsphere protease cleavage assay, LF; shares compounds with BoNT-F LC inh; 720 tested, under 10 active; inhibition, % at 10 µM; call rule not given here
# Numbers without * were called inactive; ? = inconclusive; · = not tested or not shown. Hits are enriched below; roughly 3.1% of the tested compounds scored in any of these assays. Rule as the data show it, unless noted: active = inhibition above about 30%; inconclusive = no clear call, values can overlap the other calls; inactive = below that.
SMILES,BoNT-F LC inh,BoNT A protease,Anthrax LF prot,SSB-PriA inh,Autofluor counter,BoNTA LC inh 1,BoNTF LC inh 1,LF protease CP1
Cc1nnc(SCC(=O)Nc2sccc2C(N)=O)n1Cc1ccccc1,36*,?,6,-12,5801,-1,-6,-1
Clc1ccccc1N1CCN(Cc2ccco2)CC1,50*,2,17,-5,3623,-1,-3,-2
O=[N+]([O-])c1cccc(S(=O)(=O)N2CCCC2)c1,33,3,-2,-1,2590,-2,-4,-4
Nc1c(C(=O)NC2CCCC2)c2nc3ccccc3nc2n1CC1CCCO1 (stereo not given),7,31*,14,-25,4737,3,-7,1
CC(C)(C)NC(=O)CSc1nc2ccccc2n1-c1ccccc1,-12,0,-3,-14,4780,·,·,·
COCCN(C(=O)COC(=O)c1cc2ccccc2cc1OC)c1c(N)n(Cc2ccccc2)c(=O)[nH]c1=O,-6,?,3,-2,?,·,·,·
CCOC(=O)c1nn(-c2ccc(F)cc2)c(=O)cc1NCc1ccc2c(c1)OCO2,·,·,·,-20,·,·,·,·
CCOc1ccc(CC(=O)NCC2CCN(CCOC)CC2)cc1,·,·,·,-6,·,·,·,·
Cc1nc(-c2cccs2)c(CCC(=O)NC2CCCCCC2)s1,·,·,·,-10,·,·,·,·
O=C(c1ccccc1)c1ccc(OCC(O)CN2CCCCC2)cc1 (stereo not given),6,-1,-3,-12,4223,·,·,·
O=S(=O)(c1ccc(Cl)cc1)N1CCN(c2ccccn2)CC1,48*,-3,-6,-8,3973,1,-4,-6
CCn1nc(-c2ccccc2)c2nc3ccccc3nc21,38*,67*,43*,-65,3801,22,2,10
CCOc1ccccc1N1C[C@@H](C(=O)Nc2ccc(CC)cc2)CC1=O,·,·,·,1,·,·,·,·
O=C(c1ccoc1)N(c1ccccc1)C1CCCCC1,·,·,·,-16,·,·,·,·
CCC(C)NC(=O)c1cc2cc3ccc(OC)cc3nc2s1 (stereo not given),-4,2,-4,-2,3620,1,-2,0
COc1ccc(-n2nc(C(=O)NCC(=O)NCc3cccc(F)c3)c3ccccc3c2=O)cc1Cl,36*,3,2,-7,6493,-3,-24,-1
CCCn1c(SCC(=O)Nc2ccccc2N2CCCCC2)nc2c1c(=O)n(C)c(=O)n2C,-2,0,-2,-7,7872,·,·,·
CCC(C)C(=O)Nc1ccc(S(=O)(=O)N2CCCC2)cc1 (stereo not given),15,-1,15,-15,3832,·,·,·
CCOc1ccc(S(=O)(=O)NCCc2ccc3c(c2)CCCN3C)cc1,·,·,·,31,·,·,·,·
CCCOc1ccc(-c2nc(C#N)c(NCCCn3ccnc3)o2)cc1,58*,58*,-38,-4,?,-1,-3,0
O=C(NCC(O)c1csc2ccccc12)Nc1ccc2c(c1)OCO2 (stereo not given),·,·,·,-6,·,·,·,·
COc1ccc(C(CNC(=O)c2cccc(S(=O)(=O)Nc3ccccc3OC)c2)N2CCCC2)cc1 (stereo not given),37*,1,4,14,11267,-10,-2,-4
COc1ccc(CNC(=O)CN2C(=O)COc3ccc(S(=O)(=O)N4CCCC4)cc32)cc1,-2,53*,2,-6,5784,0,2,0
O=C(Nc1ccn(Cc2c(F)c(F)cc(F)c2F)n1)c1ccc(COc2ccccc2Cl)cc1,-31,-1,-2,-11,9130,·,·,·
CC(=O)c1ccc(NS(=O)(=O)c2cccc(C(=O)Nc3ccccc3C(=O)O)c2)cc1,-5,4,-2,-15,3368,0,-1,6
CCN(CC)C(=O)CSc1nc(Cc2ccccc2)nc2ccccc12,?,2,40*,2,4268,2,0,2
O=C(O)c1cc(-c2ccccc2)c(N2CCOCC2)s1,21,84*,69*,-6,2262,0,0,2
COc1cc(OC)cc(C(=O)NCCn2ccc3ccccc32)c1,4,5,4,-1,6827,0,-5,4
Cc1nn2c(c1-c1ccccc1)NC1=C(C(=O)CCC1)C2c1ccccc1 (stereo not given),36*,28,3,-13,12476,0,-4,2
Cc1ccc(NC2c3ncccc3C(=O)N2Cc2ccco2)c(C)c1 (stereo not given),-4,0,-1,3,2479,·,·,·
